Compound activity deposited in PubChem BioAssay by National Center for Advancing Translational Sciences (NCATS).
Hits are enriched below; roughly 12% of the tested compounds scored in any of these assays.
JMJD2A Tudor inh: JMJD2A Tudor domain (human) inhibition. AlphaScreen JMJD2A-Tudor / H3K4me3 peptide binding. Potency, µM (doses to about 114 µM), for the others: top-dose activity change, negative = inhibition, most hits filed as inhibitors. 4.4% of 390,000 active. AID 504339; also: % is scaled to controls: 0 for no effect and ±100 for the full control effect; nearly all actives have a fitted effect of over 50% in size
HP1b chromo inh: inhibitors of HP1-beta chromodomain binding to methylated histone tails; AlphaScreen HP1-beta / biotin-H3K9me3 peptide binding; Potency, µM (titrated, usually from 114 µM), inactives show at the highest dose activity change, negative = inhibition, actives largely listed as inhibitors; 0.56% of 390,000 active; also: nearly all actives have a fitted effect of over 70% in size
Target sequence (P83916 whole entry, looked up): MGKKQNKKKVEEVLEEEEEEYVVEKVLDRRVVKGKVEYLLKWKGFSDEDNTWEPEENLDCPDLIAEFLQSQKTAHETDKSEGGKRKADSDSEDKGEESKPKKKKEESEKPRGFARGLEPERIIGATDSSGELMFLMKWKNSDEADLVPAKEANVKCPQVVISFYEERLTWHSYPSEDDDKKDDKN
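AlphaScreen: HP1-beta (50 nM) preformed 30 min with biotin-H3(1-18)K9me3 peptide (50 nM) in PBS pH 7.4, 0.01% Tween-20. Compound added for 30 min at RT, then streptavidin donor/nickel chelate acceptor beads (10 ug/mL) for 30 min.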
G9a block: inhibitors of human histone lysine methyltransferase G9a; Q96KQ7; G9a H3K9 monomethylation, AlphaScreen, 2 h; Potency, µM (top dose mostly 102 µM), without a hit: top-dose activity, negative = inhibition, actives largely listed as inhibitors; 8.8% of 350,000 active; AID 504332; also: % is scaled to controls: 0 for no effect and ±100 for the full control effect; nearly all actives have a fitted effect of over 75% in size
Target sequence (Q96KQ7 913-1193 limits assumed): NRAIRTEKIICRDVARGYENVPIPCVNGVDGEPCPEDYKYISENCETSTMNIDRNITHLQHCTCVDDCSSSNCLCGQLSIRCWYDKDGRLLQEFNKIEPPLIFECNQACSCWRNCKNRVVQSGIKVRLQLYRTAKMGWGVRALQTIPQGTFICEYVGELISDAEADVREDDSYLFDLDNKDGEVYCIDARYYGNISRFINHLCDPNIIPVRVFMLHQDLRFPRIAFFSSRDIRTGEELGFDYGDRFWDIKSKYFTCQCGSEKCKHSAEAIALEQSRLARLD
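G9a (20 nM) was preincubated 15 min with compound, then reacted 2 h at room temperature with 500 nM biotin-H3K9 peptide and 20 µM SAM. Monomethyl-H3K9 detected by AlphaScreen using anti-H3K9me1 antibody.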
Sfp inh: blocks B. subtilis Sfp PPTase activity; Biochemical Sfp PPTase activity, qHTS; Potency, µM, without a hit: largest response in the series, negative = inhibition, actives largely listed as inhibitors; 3.5% of 310,000 active; AID 1490;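 also: the enzyme is Sfp with the accession as filed and its product quenches rhodamine fluorescence; 0% = enzyme reaction without inhibitor and -100% = no enzyme wells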
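Sfp 15 nM + cpd, 15 min RT; start w/ rhodamine-CoA 5 uM, BHQ-2-YbbR 12.5 uM (final); 50 mM Hepes pH 7.6, 10 mM MgCl2, 0.01% NP-40, 0.01% BSA; read 525/598 nm at 0 and 30 min.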
BAZ2B inh: BAZ2B (human) inhibition; 4.4% of 360,000 active; AlphaScreen BAZ2B-H3K14Ac peptide displacement; Q9UIF8; Potency, µM (top dose mostly 114 µM), inactives show at the highest dose activity change, negative = inhibition, actives largely listed as inhibitors; AID 504333; also: % is scaled to controls: 0 for no effect and ±100 for the full control effect; nearly all actives have a fitted effect of over 60% in size
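In this displacement format the biotinylated H3(5-23) peptide acetylated at Lys14 serves as ligand at 50 nM, with BAZ2B at 50 nM in PBS pH 7.4 containing 0.01% Tween-20. Donor and acceptor beads are 10 ug/mL final.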
Numbers without * were called inactive; ? = inconclusive; · = no result given; [ ] = dose if it differs, or a comment. Calls follow the shape of the dose curve; as a rule, active = well fitted curve in the direction sought with a large enough effect; inconclusive = small, poorly fitted or top-dose-only effect, or another doubt; inactive = no such curve, though single readings can be large; an effect the other way counts as inactive or inconclusive. Potency is read from the fitted curve at half-maximal effect.

SMILES	JMJD2A Tudor inh	HP1b chromo inh	G9a block	Sfp inh	BAZ2B inh
Cc1cc(=O)nc2c3ccccc3n(CC(=O)NC(C)c3ccc4c(c3)OCCO4)n12 (configuration not stated)	-2%	40%	-1%[59 µM]	13%	-25%
Cn1c2ccccc2c2nnc(SCC(=O)Nc3cccc(O)c3)nc21	-10%	16%	71µM*	-9%	-33%
CN(C)c1ccc(C(CN)c2c[nH]c3ccccc23)cc1 (configuration not stated)	35µM*	?	32µM*	50µM*	11µM*
COc1ccc(-c2nn(-c3ccccc3)cc2/C=N/O)cc1OC	-15%	55%	-28%	13%	-23%
CC(=O)c1ccc(NC(=O)COC(=O)CC2CC3CCC2C3)cc1 (configuration not stated)	-10%	14%	·	·	·
Cc1cc(Cl)ccc1NC(=O)CCS(=O)(=O)c1ccc2c(c1)CC(C)N2C(=O)C1CC1 (configuration not stated)	2%	38%	?	·	0%
Cc1c(Cl)cccc1NC(=O)NCc1ccc(F)cc1	-8%	11%	50µM*	3%	-5%
CC(=O)OCC1=C(C(=O)O)N2C(=O)C(NC(=O)c3ccc(F)cc3)C2SC1 (configuration not stated)	-24%	14%	-44%	2%	?
O=C1c2ccccc2OC2(C=Cc3ccccc3O2)N1Cc1ccccc1 (configuration not stated)	17%	52%	28%[59 µM]	-6%	9%
O=C(/C=C/c1ccco1)N1CCN(c2ccccc2)CC1	0%	13%	?	3%	-28%
O=C(c1cccc(Cl)c1)C1CCCN(Cc2ccc(N3CCNC3=O)cc2)C1 (configuration not stated)	?	8%	50µM*	24%	?
CCOc1ccccc1N=C1SCC(C)N1C(=O)C1CCN(c2ncnc3sc(C)c(C)c23)CC1 (configuration not stated)	-7%	29%	·	·	·
O=C(COc1ccccc1)Nc1sc2c(c1C(=O)NCc1cccnc1)CCCC2	-24%	17%	-5%[59 µM]	-25%	2%
O=c1c2cc3c(cc2nc2sc(Nc4ccccc4)nn12)OCO3	7%	33%	3%[59 µM]	·	-2%
O=C(/C=C/c1ccc[nH]1)c1ccc(F)cc1	-23%	8%	7%	-14%	-26%
COc1ccccc1N=c1sc2ccccc2n1C	15%	53%	-1%[59 µM]	56µM*	-4%
CC1(C)CC(=O)C2=C(C1)c1c(ccc3ccccc13)NC2c1ccc(C(=O)O)cc1 (configuration not stated)	1%	28%	-11%	5%	-3%
O=C(NCc1ccccc1)c1cccc(OCC(=O)N2CCN(C(=O)c3ccco3)CC2)c1	40µM*	0%	8.9µM*	-6%	?
CC(C)Oc1ccc(C(=O)Nc2c(C(=O)Nc3cccc(F)c3)oc3ccccc23)cc1	-8%	18%	?	·	-2%
O=C(N/N=C/c1ccc(-c2ccc(S(=O)(=O)Nc3ncccn3)cc2)o1)c1cc2ccccc2cc1O	50µM*	28µM*	?	50µM*	18µM*
CC1(C)CC(=O)C(C(c2ccc(Br)cc2)C2C(=O)CC(C)(C)CC2=O)C(=O)C1	-25%	41%	45µM*	3%	4%
CCOc1cc2[nH]c(=O)n(CCCN3CCN(c4ccc(OC)cc4)CC3)c(=O)c2cc1OCC	?	-22%	10µM*	9%	?
CCc1nnc(NS(=O)(=O)c2ccc(NC(=S)NC(=O)c3ccc(OC)cc3)cc2)s1	-17%	-11%	?	-23%	-11%
CCOC(=O)c1ccc(OCc2nc(-c3cccs3)no2)cc1	85%	120%	56%[59 µM]	?	104%
Cc1cccc(NC(=O)CSc2nnc(CNC(=O)c3ccco3)o2)c1	-2%	55%	11µM*	3%	-11%
SMILES	JMJD2A Tudor inh	HP1b chromo inh	G9a block	Sfp inh	BAZ2B inh
Nc1ccc2oc(=O)ccc2c1I	·	·	·	5%	·
CCCCn1cnc2cc(NCc3ccncc3)ccc21	?	8%	?	1%	-11%
CN(C)c1ccc(C(CNC(=O)COc2ccc(Cl)cc2)N2CCCC2)cc1 (configuration not stated)	3%	31%	50µM*	-13%	35µM*
COc1ccc2[nH]c(=O)c(CNc3ccccc3)cc2c1	-28%	14%	35µM*	50µM*	0%
N#C/C(=N/Nc1ccc(OC(F)(F)F)cc1)C(N)=S	?	-19%	·	?	35µM*
Cc1ccc(NC(=O)COC(=O)Cc2c[nH]c3ccccc23)cc1F	?	9%	35µM*	·	-35%
O=[N+]([O-])c1ccc(Cl)c2cccnc12	-16%	14%	11%	-4%	-3%
O=C(NCC1CCCCC1)c1ccc(=O)[nH]c1	-3%	0%	45µM*	11%	-3%
COc1ccc(C(=O)Cn2c(N3CCOCC3)nc3c2c(=O)n(C)c(=O)n3C)cc1	·	·	0%	21%	-2%
O=S(=O)(Nc1ccc(N=Nc2ccccc2)cc1)c1ccccc1	35µM*	45µM*	32µM*	21%	35µM*
O=c1c(C(c2ccc(F)cc2)c2c(O)nc3n(c2=O)CCCS3)c(O)nc2n1CCCS2	-17%	44%	50µM*	3%	-11%
COc1ccc(NCc2cc3ccc(OC)cc3n(CC(=O)Nc3ccc(C)c(C)c3)c2=O)cc1	-35%	0%	-6%[59 µM]	·	-18%
CCCC(CCC)c1nc2ccncc2[nH]1	?	?	50µM*	-12%	?
Cc1ccccc1-c1nc(S(=O)(=O)c2ccc(Br)cc2)c(NCc2cccnc2)o1	-32%	12%	-48%	-7%	-12%
O=C(OCC12CC3CC(CC(C3)C1)C2)c1ccc(NCc2cc(O)ccc2O)cc1	50µM*	16µM*	·	·	·
CC1CC(C)C[N+](=C2C=C(N3CCCC3)CC(C)(C)C2)C1 (configuration not stated)	18µM*	?	?	4%	-17%
CC(C)(C)N(NS(=O)(=O)c1ccc(F)cc1)c1ccccc1	?	27%	8.9µM*	-30%	7%
CCCN1C(=O)C(Cc2nc3ccccc3c(=O)n2-c2cccc(C)c2)c2ccccc21 (configuration not stated)	-35%	-1%	-35%[59 µM]	·	-26%
Cc1c(NC(=O)CSc2ccc(Cl)cc2)c(=O)n(-c2ccccc2)n1C	-21%	43%	?	14%	26%
